Structures are written as SMILES. Results filed as inconclusive are left out. Activity calls are given as the source filed them. The calls were made as follows: active = hit-call score of the fitted dose curve at least 0.9, where 1 is the maximum; inconclusive = response in the unintended direction; inactive = score below 0.9.

In general, AC50 refers to the concentration at which the activity in the assay is half-maximal.

Read-out in the assay: glucuronosyltransferase (UGT1A1), UGT1A1 (gene 54658)
Briefly: CLD_UGT1A1_48hr: CellzDirect (CLD) Gene Expression Assay for glucuronosyltransferase (UGT1A1) at 48 hours (AID 2283709).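 Also: actives increase expression relative to DMSO so potency refers to induction.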 How it is done:
CLD_48hr is a cell-based, multiplexed-readout assay that uses hepatocyte, a human liver primary cell, with measurements taken at 48 hours after chemical dosing in a 96-well plate.CLD_UGT1A1_48hr is one of 16 assay component(s) measured or calculated from the CLD_48hr assay. It is designed to make measurements of mRNA induction, a form of inducible reporter, as detected with chemiluminescence signals by Quantitative Nuclease Protection Assay (qNPA) technology.Data from the assay component CLD_UGT1A1_48hr was analyzed at the endpoint, CLD_UGT1A1_48hr, in the positive analysis fitting direction relative to DMSO as the negative control and baseline of activity. Using a type of inducible reporter, gain-of-signal activity can be used to understand changes in the reporter gene as they relate to the gene UGT1A1. Furthermore, this assay endpoint can be referred to as a primary readout. To generalize the intended target to other relatable targets, this assay endpoint is annotated to the transferase intended target family, where subfamily is glucuronosyltransferase.
Human hepatocyte cultures were treated daily for two consecutive days with fresh dosing solutions containing appropriate concentrations of the 320 ToxCast chemicals (chemical identities were blinded to CellzDirect and other ToxCast collaborators), vehicle control (0.2% DMSO), and positive control inducers as summarized in Table 1. Due to the large number of treatment groups and chemicals examined, the ToxCast chemicals were divided into two groups (spanning two independent cultures of hepatocytes from separate donor preparations (Hu778: ToxCast plates 1 and 2; Hu776: ToxCast plates 3 and 4). Each preparation of human hepatocyte cultures was treated with respective vehicle control, medium only control, set of six positive controls/reference chemicals for the five hepatic receptor pathways, and a subset of eight of the ToxCast chemicals (indoxacarb, pyrithiobac-sodium, norflurazon, cyhalofop-butyl, methomyl, thiram, acetochlor, and propiconazole). These replicate data, coupled with internal replicates designed within the blinded ToxCast chemical library, provided additional data to evaluate interindividual differences between hepatocyte preparations and their potential impact on chemical profiles.Cell morphology and integrity were evaluated using phase-contrast microscopy as an indicator of hepatocyte cell health (Tyson & Green, 1987). Cultures for each treatment group (i.e., media, vehicle [0.2% DMSO], positive control inducers [multiple concentrations], and the ToxCast chemicals [multiple concentrations]) were observed and cell morphology was assessed relative to vehicle control cultures at each harvest time point (0, 6, 24, or 48 h). […] Images were evaluated at the conclusion of the study to assess changes in cell integrity and account for the effects of chemical exposure on uncharacteristic changes in concentration-dependent gene expression profiles. The results from these determinations of apparent cytotoxicity were annotated (yes/no) alongside the corresponding qNPA data for reference.At the conclusion of each treatment period, hepatocyte cultures (96-well) were washed with 1 volume of HBSS, lysed by addition of 25 ul ArrayPlate lysis buffer (HTG, Tucson, AZ), and 70 ul/well of Denaturation Oil, denatured by incubation at 95C for 10 min, and frozen at approximately -70C until analysis by nuclease protection assay (qNPA) (Roberts et al., 2007). For qNPA analysis, cell lysates were thawed at 50C for approximately 30 min, qNPA probes were added, and samples were incubated at 95C for 10 min to begin the detection process by denaturing the target RNA, dissociating the duplexes and secondary structure hybridization. At the conclusion of the hybridization period, S1 nuclease reagent was added to each sample to digest all nonprotected nucleotides at 50C for 60-90 min. […]
Regarding `CCOP(=S)(OCC)Oc1cc(C)nc(C(C)C)n1`, the compound was called inactive.
Still for that read-out and setting: in the case of `CCNc1nc(Cl)nc(NC(C)(C)C#N)n1` it was “inactive”.
Same read-out and setting: in the case of `CC(Oc1cccc(Cl)c1)C(=O)O` (stereo not given) it was “inactive”; in that of `COP(=O)(OC)SCn1c(=O)oc2cc(Cl)cnc21`, “inactive”.
Turning to `C=C(C)[C@H]1Cc2c(ccc3c2O[C@@H]2COc4cc(OC)c(OC)cc4[C@@H]2C3=O)O1`, the call was inactive.
On to `CCCCN(CC)c1c([N+](=O)[O-])cc(C(F)(F)F)cc1[N+](=O)[O-]`, for which the AC50 is 7.05 µM (active).
Consider `CC(=NC#N)N(C)Cc1ccc(Cl)nc1`, for which the result was inactive.
On the same count and under the same terms, in the case of `CCOP(=O)(OCC)Oc1cc(C)nc(C(C)C)n1` it was “inactive”; in that of `CCOC(=O)CC(SP(=O)(OC)OC)C(=O)OCC` (stereo not given), “inactive”; in that of `CCCOc1nn(C(=O)NS(=O)(=O)c2ccccc2C(=O)OC)c(=O)n1C`, “inactive”.
Consider `CNC(=O)ON=C(C)SC`, for which the compound was classed as inactive.
`CSc1nc(NC(C)C)nc(NC(C)C)n1`: the compound was called inactive.
Take `CCC(=NOC/C=C/Cl)C1=C(O)CC(C2CCOCC2)CC1=O` (stereo not given): the result was inactive.
In the case of `CCCCSP(=O)(SCCCC)SCCCC`, the AC50 was 20 µM (active).
For the compound `C[Si](Cn1cncn1)(c1ccc(F)cc1)c1ccc(F)cc1`, the call was inactive.
Take `CCOP(=S)(OCC)SCCSCC`: the AC50 was 4.17 µM (active).
Take `CCCSP(=O)(OCC)SCCC`: the outcome was inactive.
On to `CC(COc1ccc(Oc2ccccc2)cc1)Oc1ccccn1` (stereo not given), for which the AC50 was 4.89 µM (active).
As to `CCOP(=S)(OCC)Oc1ccc2c(C)c(Cl)c(=O)oc2c1`, the compound was called inactive.
Turning to `COP(=O)(OC)C(O)C(Cl)(Cl)Cl` (stereo not given), the AC50 was 0.0665 µM (active).
Turning to `CSC1=N[C@@](C)(c2ccccc2)C(=O)N1Nc1ccccc1`, the call was inactive.
Take `CON=C(C(=O)OC)c1ccccc1CON=C(C)c1cccc(C(F)(F)F)c1`: the compound was called inactive.
As to `CNC(=O)ON=C(SC)C(=O)N(C)C`, the call was inactive.
On the same count and under the same terms, in the case of `CNC(=O)Oc1cccc2c1OC(C)(C)O2` it was “inactive”.
Turning to `CCOC(=O)COc1cc(-c2nn(C)c(OC(F)F)c2Cl)c(F)cc1Cl`, the AC50 is 6.18 µM (active).
In the case of `CC(C)=CC1C(C(=O)OCN2C(=O)C3=C(CCCC3)C2=O)C1(C)C` (stereo not given), the result was inactive.
The same measure, in the same setting: in the case of `C[N+]1(C)CCCCC1` it was “inactive”.
For `COc1cccc(C(=O)NN(C(=O)c2cc(C)cc(C)c2)C(C)(C)C)c1C`, the AC50 is 8.82 µM (active).
Turning to `CCOP(=S)(OCC)Oc1ccc([N+](=O)[O-])cc1`, the AC50 is 2.67 µM (active).
For `Cc1cc(C2CC2)nc(Nc2ccccc2)n1`, the result was inactive.
For the compound `C#CC(C)(C)NC(=O)c1cc(Cl)cc(Cl)c1`, the concentration at half-maximal activity (AC50) is 6.38 µM (active).
On to `CC1=NNC(=O)N(/N=C/c2cccnc2)C1`, for which the compound was called inactive.
Take `CCC(=O)Nc1ccc(Cl)c(Cl)c1`: the result was inactive.
On the same count and under the same terms, in the case of `COc1ccc(C(=CC(=O)N2CCOCC2)c2ccc(Cl)cc2)cc1OC` it was “inactive”.
`CC(C)N(C(=O)SCC(Cl)=C(Cl)Cl)C(C)C`: the compound was classed as inactive.
Still for that read-out and setting: under `Nc1c(Cl)cc([N+](=O)[O-])cc1Cl` stands “inactive”.
On to `CC(C)[C@H](C(=O)O[C@H](C#N)c1cccc(Oc2ccccc2)c1)c1ccc(Cl)cc1`, for which the AC50 was 7.47 µM (active).
Turning to `CCc1cccc(CC)c1N(COC)C(=O)CCl`, the compound was classed as inactive.
The same measure, in the same setting: under `CCC(CC)Nc1c([N+](=O)[O-])cc(C)c(C)c1[N+](=O)[O-]` stands “inactive”; under `CCCOCC(=Nc1ccc(Cl)cc1C(F)(F)F)n1ccnc1`, “inactive”.
